According to PubChem BioAssay:
Active and inactive are the calls of the source. Unless noted, how the calls were made is not given here.

Legend:
[1] = tested on: Wnt5a (protein binding on small-molecule microarray); assay: small molecules binding Wnt5a protein – biophysical, small-molecule microarray, 635/667 nm fluorescence, primary screen (AID 1142); details: 635 nm fluorescence, higher = more signal;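 further: fluorescence read at 667 nm with signal to noise per printed feature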
[2] = ATP-based viability of Huh7 replicon cells – cell-based, CellTiter-Glo luminescence, basal, 48 h, cytotoxicity control for HCV replication inhibitor project, primary screen (AID 1143); details: higher = more signal, called active from +8 up or from −8 down;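 further: Huh7 hepatoma cells carrying a hepatitis C replication reporter with no stimulus; test concentration not given here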
[3] = Pseudomonas biofilm growth suppression – PAO1 strain, BacTiter-Glo luminescence, LB-PBS, primary screen (AID 1144); details: P. aeruginosa PAO1 biofilm, 12 h, higher = more signal
[4] = basal CRE-LacZ reporter activity in PC12 – cell-based, unstimulated, primary screen (AID 1145); details: no forskolin, luminescence, 4.5 h, higher = more signal, called active from +8 up or from −8 down
[5] = forskolin-driven CRE-LacZ activity in PC12 – cell-based, CRE-LacZ reporter, forskolin-stimulated, primary screen (AID 1146); details: luminescence, 4.5 h, higher = more signal, called active from +8 up or from −8 down;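 further: PC12 cells with 6xCRE LacZ reporter stimulated by forskolin 10 µM; beta-galactosidase reporter signal reflecting CREB driven transcription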
[6] = biological target: Streptavidin (Streptomyces avidinii) (UniProt P22629); assay: compounds binding control protein streptavidin – biophysical, small-molecule microarray, 635/667 nm fluorescence, artefact control for SMM compound annotation, primary screen (AID 1147); details: higher = more signal;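 further: signal reflects streptavidin binding to arrayed compounds as a control protein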
Streptavidin (Streptomyces avidinii), sequence (P22629 whole entry, looked up): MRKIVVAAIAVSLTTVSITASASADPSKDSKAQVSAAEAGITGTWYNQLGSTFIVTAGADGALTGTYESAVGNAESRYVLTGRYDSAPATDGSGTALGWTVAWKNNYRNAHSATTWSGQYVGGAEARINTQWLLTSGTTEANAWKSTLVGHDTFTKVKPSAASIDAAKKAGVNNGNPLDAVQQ

[7] = probe aInhba binding on compound microarray – biochemical, small-molecule microarray, 635/667 nm fluorescence, primary screen (AID 1148); details: higher = more signal;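 further: score merges 667nm spot fluorescence with signal-to-noise for antibody binding to printed compounds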
[8] = biological target: Torsin-1A (Homo sapiens) (UniProt O14656); assay: TOR1A wild-type binding on microarray – cell lysate, small-molecule microarray, lysate, 635/667 nm, primary screen (AID 1149); details: COS7 hTOR1A-WT lysate, 635 nm fluorescence, higher = more signal
Torsin-1A (Homo sapiens), sequence (O14656 whole entry, looked up): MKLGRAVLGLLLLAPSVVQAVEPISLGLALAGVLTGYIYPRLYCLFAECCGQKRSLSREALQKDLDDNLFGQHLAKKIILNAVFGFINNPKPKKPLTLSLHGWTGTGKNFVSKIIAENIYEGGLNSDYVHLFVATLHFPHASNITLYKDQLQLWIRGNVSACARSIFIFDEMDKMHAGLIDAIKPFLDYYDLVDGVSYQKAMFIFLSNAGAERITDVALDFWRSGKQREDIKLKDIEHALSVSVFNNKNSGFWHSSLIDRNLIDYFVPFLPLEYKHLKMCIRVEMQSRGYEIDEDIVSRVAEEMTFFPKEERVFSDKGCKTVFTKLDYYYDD

[9] = biological target: Torsin-1A (Homo sapiens) (UniProt O14656); assay: torsin A mutant lysate binding on microarrays – cell lysate, small-molecule microarray, COS7 lysate, 635/667 nm fluorescence, primary screen (AID 1150); details: COS7 hTOR1A mutant lysate, 635 nm fluorescence, higher = more signal;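 further: score pools 667 nm emission and signal to noise measuring lysate protein binding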
[10] = tested on: Sonic hedgehog protein (Shh); assay: Sonic hedgehog microarray binding compounds – biochemical, small-molecule microarray, 635/667 nm fluorescence, primary screen (AID 1151); details: 635 nm fluorescence, higher = more signal;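 further: Shh protein binding to compounds spotted on small-molecule microarray slides; score combines spot fluorescence intensity with signal-to-noise across triplicate slides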
[11] = optical density shifts of acrAB sulA E. coli – strain DRC41, OD650, 48 h, E. coli filamentation inducer project, primary screen (AID 1152); details: higher = more signal, called active from +8 up or from −8 down;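 further: E. coli MC1000 strain DRC41 lacking acrAB efflux pump and sulA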
[12] = probe aLefty1 binding on compound microarray – biochemical, small-molecule microarray, 635/667 nm fluorescence, primary screen (AID 1153); details: higher = more signal;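 further: score merges spot fluorescence with signal-to-noise ratio from the scanned slide images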
[13] = plasmodial surface anion channel blockers, osmotic lysis – cell-based, P. falciparum Indochina, OD700, 1 h, primary screen (AID 1154); details: P. falciparum Indochina infected RBC osmotic lysis, higher = more signal, called active from +8 up or from −8 down
[14] = plasmodial surface anion channel blockers, osmotic lysis – cell-based, P. falciparum Indochina, OD700, 2 h, primary screen (AID 1155);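 further: lysis reports solute entry through the parasite surface anion channel PSAC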; details: P. falciparum Indochina infected erythrocytes, higher = more signal, called active from +8 up or from −8 down
[15] = changes in parasitized red cell lysis, either direction – P. falciparum Indochina, OD700, 3 h, PSAC antagonist project, primary screen (AID 1156); details: P. falciparum-infected erythrocytes, osmotic lysis, higher = more signal, called active from +8 up or from −8 down
[16] = plasmodial surface anion channel blockers, osmotic lysis – cell-based, P. falciparum Indochina, OD700, 18 h, primary screen (AID 1157); details: P. falciparum Indochina infected erythrocytes, osmotic lysis OD700, 18 h; higher = more signal, called active from +8 up or from −8 down
[17] = S6 kinase pathway phospho-S6 level changes – cell-based, A549, cytoblot, luminescence, serum-stimulated, primary screen (AID 1158); details: 5 h, higher = more signal;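 further: serum-stimulated A549 lung adenocarcinoma cells; signal is phosphorylated S6 detected by cytoblot immunostaining with HRP secondary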
[18] = biological target: NADPH oxidase 2 (Homo sapiens) (UniProt P04839); assay: compounds shifting NOX2 Amplex Red fluorescence – cell-based, HEK293-NOX2, PMA-stimulated, NOX inhibitor project, primary screen (AID 1159); details: 45 min, higher = more signal, called active from +8 up or from −8 down; further: test concentration not given here
NADPH oxidase 2 (Homo sapiens), sequence (P04839 whole entry, looked up): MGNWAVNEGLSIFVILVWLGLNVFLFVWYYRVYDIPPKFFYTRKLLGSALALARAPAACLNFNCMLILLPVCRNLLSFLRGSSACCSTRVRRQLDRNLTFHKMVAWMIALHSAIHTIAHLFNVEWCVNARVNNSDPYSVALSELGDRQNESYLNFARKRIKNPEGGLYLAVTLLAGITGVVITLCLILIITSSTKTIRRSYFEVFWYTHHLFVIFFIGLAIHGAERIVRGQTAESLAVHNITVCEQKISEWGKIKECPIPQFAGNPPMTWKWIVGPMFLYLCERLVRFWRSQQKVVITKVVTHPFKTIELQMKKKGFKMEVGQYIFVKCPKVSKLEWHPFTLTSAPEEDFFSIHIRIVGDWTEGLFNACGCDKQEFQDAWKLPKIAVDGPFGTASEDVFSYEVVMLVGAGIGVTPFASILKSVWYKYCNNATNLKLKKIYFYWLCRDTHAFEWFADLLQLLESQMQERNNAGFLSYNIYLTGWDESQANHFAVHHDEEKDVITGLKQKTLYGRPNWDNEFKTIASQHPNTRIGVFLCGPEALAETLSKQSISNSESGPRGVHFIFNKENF

[19] = biological target: NADPH oxidase 4 (Homo sapiens) (UniProt Q9NPH5); assay: compounds shifting NOX4 Amplex Red fluorescence – cell-based, HEK293-NOX4, tetracycline-induced, NOX inhibitor project, primary screen (AID 1160); details: HEK293-NOX4, Amplex Red H2O2 fluorescence, 45 min; higher = more signal, called active from +8 up or from −8 down
NADPH oxidase 4 (Homo sapiens), sequence (Q9NPH5 whole entry, looked up): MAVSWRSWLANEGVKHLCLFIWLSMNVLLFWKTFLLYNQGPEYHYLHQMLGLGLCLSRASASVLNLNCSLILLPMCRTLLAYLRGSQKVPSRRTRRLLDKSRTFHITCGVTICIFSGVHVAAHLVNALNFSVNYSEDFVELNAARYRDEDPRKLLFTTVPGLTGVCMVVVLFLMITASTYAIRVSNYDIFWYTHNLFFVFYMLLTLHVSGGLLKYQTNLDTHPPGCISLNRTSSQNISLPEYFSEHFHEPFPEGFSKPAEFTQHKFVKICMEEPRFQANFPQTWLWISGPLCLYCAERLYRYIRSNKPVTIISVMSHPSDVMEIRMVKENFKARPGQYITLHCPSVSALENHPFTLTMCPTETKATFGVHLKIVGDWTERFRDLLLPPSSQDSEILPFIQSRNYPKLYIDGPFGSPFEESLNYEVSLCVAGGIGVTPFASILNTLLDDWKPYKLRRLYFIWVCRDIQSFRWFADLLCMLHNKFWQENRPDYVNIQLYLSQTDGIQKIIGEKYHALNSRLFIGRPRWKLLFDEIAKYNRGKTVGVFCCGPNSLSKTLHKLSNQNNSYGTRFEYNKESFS

[20] = biological target: NADPH oxidase 5 (Homo sapiens) (UniProt Q96PH1); assay: compounds shifting NOX5 Amplex Red fluorescence – cell-based, HEK293-NOX5, NOX inhibitor project, primary screen (AID 1161); details: HEK293-NOX5, ionomycin, 45 min, higher = more signal
NADPH oxidase 5 (Homo sapiens), sequence (Q96PH1 whole entry, looked up): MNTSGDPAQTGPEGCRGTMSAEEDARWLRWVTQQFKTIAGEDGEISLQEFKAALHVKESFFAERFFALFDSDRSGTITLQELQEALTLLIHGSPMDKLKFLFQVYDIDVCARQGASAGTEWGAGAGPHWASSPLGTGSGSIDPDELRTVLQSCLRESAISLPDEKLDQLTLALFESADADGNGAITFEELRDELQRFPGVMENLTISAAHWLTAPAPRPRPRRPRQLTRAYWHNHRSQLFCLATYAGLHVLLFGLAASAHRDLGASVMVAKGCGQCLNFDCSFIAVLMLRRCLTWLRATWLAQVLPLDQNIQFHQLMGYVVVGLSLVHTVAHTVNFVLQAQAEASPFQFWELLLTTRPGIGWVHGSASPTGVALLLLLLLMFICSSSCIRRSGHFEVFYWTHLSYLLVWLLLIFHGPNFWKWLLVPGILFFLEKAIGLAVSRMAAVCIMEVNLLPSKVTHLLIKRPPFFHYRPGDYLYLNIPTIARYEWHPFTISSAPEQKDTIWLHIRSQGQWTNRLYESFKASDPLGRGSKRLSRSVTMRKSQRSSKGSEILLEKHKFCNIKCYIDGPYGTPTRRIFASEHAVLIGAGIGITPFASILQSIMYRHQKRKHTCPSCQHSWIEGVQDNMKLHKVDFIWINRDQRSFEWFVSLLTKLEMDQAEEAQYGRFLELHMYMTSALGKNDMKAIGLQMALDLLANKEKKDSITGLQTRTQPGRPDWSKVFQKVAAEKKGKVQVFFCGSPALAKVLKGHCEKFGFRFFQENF

Structure (SMILES)	composite z-score [1]	z-score [2]	z-score [3]	z-score [4]	z-score [5]	composite z-score [6]	composite z-score [7]	composite z-score [8]	composite z-score [9]	composite z-score [10]	z-score [11]	composite z-score [12]	z-score [13]	z-score [14]	z-score [15]	z-score [16]	z-score [17]	z-score [18]	z-score [19]	z-score [20]
CCOC(=O)C1=CC[C@H]2C(=O)N(c3ccccc3)C(=O)[C@@H]12	0.125	-0.321 (inactive)	0.96 (inactive)	0.836 (inactive)	-0.0473 (inactive)	0.9	0.19	0.079	1.08	0.814	-1.58 (inactive)	0.0027	0.399 (inactive)	0.772 (inactive)	0.692 (inactive)	0.339 (inactive)	-0.743	-0.234 (inactive)	-2.03 (inactive)	-2.36
CCCCCN1CC=CC23O[C@@H]4C=CCOC(=O)[C@@H]4[C@H]2C(=O)N(C(C)CO)[C@@H]3C1=O (stereo not given in full)	-0.614	0.463 (inactive)	0.397 (inactive)	-0.216 (inactive)	-0.315 (inactive)	-0.541	-0.128	0.909	-0.979	-0.424	-0.0744 (inactive)	-0.103	0.59 (inactive)	0.531 (inactive)	0.136 (inactive)	0.0638 (inactive)	1.43	0.503 (inactive)	0.306 (inactive)	0.938
CC(C)Cc1ccc(CN2CC[C@@H](N)C2)cc1	-0.544	-3.26 (inactive)	-1.53 (inactive)	-0.688 (inactive)	1.52 (inactive)	-1.27	-0.0357	-1.79	-0.677	-0.0963	-3.85 (inactive)	-0.0969	0.483 (inactive)	0.933 (inactive)	-0.285 (inactive)	0.525 (inactive)	0.412	-0.0323 (inactive)	-0.535 (inactive)	-1.29
CCCC1(C(=O)OC)C=C2C(=C(c3ccccc3)C(=O)C2C)CN1 (stereo not given)	0.256	-0.752 (inactive)	0.153 (inactive)	-0.375 (inactive)	0.966 (inactive)	0.312	0.27	0.52	0.0656	-0.599	-1.23 (inactive)	0.51	2.2 (inactive)	0.194 (inactive)	0.923 (inactive)	0.324 (inactive)	-0.267	-0.2 (inactive)	-2.64 (inactive)	-2.63
CC1CC/C=C\[C@H]2OC34C=CCN(Cn5nnc6ccccc65)C(=O)[C@H]3N(CCCCCO)C(=O)[C@@H]4C2C(=O)O1 (stereo not given in full)	-0.613	-1.2 (inactive)	-0.989 (inactive)	0.0524 (inactive)	-0.567 (inactive)	-1.76	-0.176	-2.12	-1.12	-0.124	0.996 (inactive)	-0.624	0.586 (inactive)	0.253 (inactive)	0.193 (inactive)	0.626 (inactive)	0.0478	0.664 (inactive)	0.341 (inactive)	1.68
O=C1C2C=CC(C(O)c3cc(C(F)(F)F)cc(C(F)(F)F)c3)N(Nc3ccccc3)C2C(=O)N1c1ccccc1 (stereo not given)	0.0943	-1.01 (inactive)	-1.35 (inactive)	-0.326 (inactive)	0.501 (inactive)	-0.374	-0.0136	0.702	1.18	-0.857	-0.355 (inactive)	0.345	4.95 (inactive)	2.77 (inactive)	-2.01 (inactive)	2.64 (inactive)	-0.62	0.376 (inactive)	-4.65 (inactive)	-1.33
C#CCN1[C@@H](Cc2ccc(O)cc2)C(=O)O[C@H](Cc2ccccc2)[C@@H]1/C=C/C1CC1	0.0515	-4.07 (inactive)	1.75 (inactive)	15.1 (active)	1.42 (inactive)	-0.196	-0.224	0.161	0.364	0.284	-0.332 (inactive)	-0.196	2.45 (inactive)	0.0937 (inactive)	-1.15 (inactive)	0.0357 (inactive)	-0.663	-0.759 (inactive)	-0.462 (inactive)	-1.54
C#CCOc1ccc(C[C@@H](C(=O)OC)N(CC#C)[C@@H](/C=C/C2CC2)[C@H](O)Cc2ccccc2)cc1	-0.589	-2.59 (inactive)	0.803 (inactive)	14.9 (active)	1 (inactive)	-0.57	-0.183	-1.18	-0.489	-0.34	-1.04 (inactive)	-0.101	1.7 (inactive)	0.135 (inactive)	-0.173 (inactive)	-0.111 (inactive)	-0.138	-0.0591 (inactive)	0.763 (inactive)	-0.732
[N-]=[N+]=Nc1ccccc1[C@H]1OC(c2ccc(OCCCO)cc2)=N[C@@]1(CCS(=O)(=O)c1ccccc1)C(=O)NCc1ccccc1	0.768	-2.65 (inactive)	0.0905 (inactive)	1.26 (inactive)	-0.504 (inactive)	1.47	0.204	0.503	0.786	0.0239	-0.795 (inactive)	0.373	28.1 (active)	27.8 (active)	1.64 (inactive)	1.92 (inactive)	-0.234	0.443 (inactive)	0.184 (inactive)	-0.852
